{
  "source": "PubChem BioAssay AID2284326",
  "about": "(EPA ToxCast)",
  "note": "Records with an inconclusive call do not appear. Activity calls are given as the source filed them. Rule for the calls: active = hit-call score of the fitted dose curve at least 0.9, where 1 is the maximum; inconclusive = response in the unintended direction; inactive = score below 0.9.",
  "data": [
    {"test_system": "TPO (gene 7173)", "experiment": "CCTE_GLTED_hTPO: CCTE's human Thyroperoxidase (hTPO) Inhibition Assay, Great Lakes Toxicology and Ecology Division (GLTED) Lab", "procedure": "CCTE_GLTED_hTPO is a cell-free, single-readout assay designed to test the inhibitory activity of chemicals toward human thyroperoxidase (TPO) protein. Uninhibited enzyme converts Amplex UltraRed to a fluorescent product. Measurements were taken 0.5 hour after chemical dosing in a 96-well plate. CCTE_GLTED_hTPO is the assay component measured from the CCTE_GLTED_hTPO assay. It is designed to make measurements of enzyme activity, a form of enzyme reporter, as detected with […] by Fluorescence technology.Data from the assay component CCTE_GLTED_hTPO was analyzed at the assay endpoint CCTE_GLTED_hTPO in the positive analysis fitting direction relative to DMSO as the negative control and baseline of activity. Using a type of enzyme reporter (the Amplex UltraRed assay), loss-of-signal activity can be used to understand decreased peroxidase activity in the presence of excess […]. To generalize the intended target to other relatable targets, this assay endpoint is annotated to the 'oxidoreductase' intended target family, where the subfamily is 'peroxidase'.\n[…]", "values": [
      {"smiles": "O=C(O)C(F)(OC(F)(F)C(F)(OC(F)(F)C(F)(OC(F)(F)C(F)(F)C(F)(F)F)C(F)(F)F)C(F)(F)F)C(F)(F)F", "note": "(centres undefined)", "AC50": "0.0612 µM (active)"},
      {"smiles": "O=C(O)C(F)(OC(F)(F)C(F)(OC(F)(F)C(F)(F)C(F)(F)F)C(F)(F)F)C(F)(F)F", "note": "(centres undefined)", "AC50": "13.1 µM (active)"},
      {"smiles": "O=C(O)C(F)(F)C(F)(F)C(F)(F)C(F)(F)C(F)(F)C(F)(F)C(F)(F)C(F)(F)Cl", "AC50": "278 µM (active)"},
      {"smiles": "O=C(Cl)C(F)(F)C(F)(F)C(F)(F)C(F)(F)C(F)(F)C(F)(F)C(F)(F)C(F)(F)F", "outcome": "inactive"},
      {"smiles": "O=C(Cl)C(F)(F)C(F)(F)C(F)(F)C(F)(F)C(F)(F)C(F)(F)F", "AC50": "48.3 µM (active)"},
      {"smiles": "CN(C(=O)C(F)(F)C(F)(F)C(F)(F)F)[Si](C)(C)C", "AC50": "59.5 µM (active)"},
      {"smiles": "O=C(O)C(F)(F)C(F)(F)C(F)(F)C(F)(F)C(F)(F)C(F)(F)C(F)(F)C(F)(F)C(F)(F)C(F)F", "outcome": "inactive"},
      {"smiles": "O=C(Cl)C(F)(F)C(F)(F)C(F)(F)C(=O)Cl", "AC50": "150 µM (active)"},
      {"smiles": "FC(F)(F)C(F)(F)C(F)(F)C(F)(F)C(F)(F)C(F)(F)C(F)(F)C(F)(F)CCS", "AC50": "50 µM (active)"},
      {"smiles": "O=S(=O)(Cl)C(F)(F)C(F)(F)C(F)(F)C(F)(F)C(F)(F)C(F)(F)C(F)(F)C(F)(F)F", "AC50": "276 µM (active)"},
      {"smiles": "FC(F)(F)C(F)(F)C(F)(F)C(F)(F)C(F)(F)C(F)(F)CCS", "outcome": "inactive"},
      {"smiles": "Cn1cc[nH]c1=S", "AC50": "0.127 µM (active)"},
      {"smiles": "FC(F)=C(F)C(F)(F)C(F)(F)C(F)(F)C(F)(F)C(F)(F)C(F)(F)F", "AC50": "30.9 µM (active)"},
      {"smiles": "O=S(=O)(OCC(F)(F)F)C(F)(F)C(F)(F)C(F)(F)C(F)(F)F", "AC50": "42.2 µM (active)"}
    ]}
  ]
}
